Screens (PubChem)
NPC1 promoter act: activates the NPC1 promoter; Huh7 NPC1 promoter luciferase reporter, 24 h; Potency, µM (titrated, usually from 9.22 µM), inactives show at the highest dose activation, most hits filed as activators; actives 2.4% (n = 320,000); further: % of control where 0% means no effect; nearly all actives have a fitted effect of over 60% in size
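Stable NPC1-promoter luciferase Huh7 line; cpd (DMSO) 24 h, 37 °C, 5% CO2; Amplite luciferase reagent 10 min RT; luminescence readout. qHTS format.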
SMN2 splice enh: enhancers of SMN2 splice variant expression; HEK293 SMN2-luciferase splicing reporter, luminescence, 30-36 h; AID 1458; actives 2.8% (n = 210,000); Potency, µM (titrated, usually from 46.1 µM), for inactives: at the highest dose activity change, positive = activation, usual class: activators; further: % of control where 0% means no effect; nearly all actives have a fitted effect of over 55% in size
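qHTS luciferase splicing reporter: luminescence rises when SMN2 exon 7 is included in transfected HEK293 cells. Compound exposure lasted 30-36 h at 37C, with 4.5 mM final sodium butyrate as control, followed by a ONE-Glo read.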
FLuc modulator: inhibits or activates purified firefly luciferase, miR-21 counter-screen; Potency, µM (highest dose often 57.5 µM), inactives show at the top dose activity change, negative = inhibition, most hits filed as inhibitors; actives 6.9% (n = 360,000); purified FLuc, Km substrates, luminescence inhibition;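 further: plate controls were vehicle for no effect and reference inhibitor for full effect; nearly all actives have a fitted effect of over 55% in size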
Target sequence (P08659 whole entry, looked up): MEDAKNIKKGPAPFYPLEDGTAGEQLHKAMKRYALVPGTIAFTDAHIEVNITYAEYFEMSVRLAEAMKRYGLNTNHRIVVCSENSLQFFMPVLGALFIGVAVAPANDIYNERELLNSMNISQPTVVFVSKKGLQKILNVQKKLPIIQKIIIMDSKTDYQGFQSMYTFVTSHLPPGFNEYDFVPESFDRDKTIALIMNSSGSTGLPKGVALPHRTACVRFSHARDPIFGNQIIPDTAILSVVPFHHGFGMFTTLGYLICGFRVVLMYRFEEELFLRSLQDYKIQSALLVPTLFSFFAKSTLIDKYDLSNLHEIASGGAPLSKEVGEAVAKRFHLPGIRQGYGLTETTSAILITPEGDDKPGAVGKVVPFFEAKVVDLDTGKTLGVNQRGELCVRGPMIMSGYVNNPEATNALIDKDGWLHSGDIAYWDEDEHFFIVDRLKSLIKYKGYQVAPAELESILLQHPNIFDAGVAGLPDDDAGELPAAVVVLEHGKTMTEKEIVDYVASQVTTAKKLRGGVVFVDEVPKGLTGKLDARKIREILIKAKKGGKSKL
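Biochemical qHTS of compounds, final roughly 60 µM downward over six points, against 10 nM purified firefly luciferase using Km concentrations of substrates (10 uM D-luciferin, 10 uM ATP) in Tris acetate pH 7.5 buffer; luminescence output.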
KinaseGlo FLuc: blocks Kinase-Glo luciferase, a counter-screen artifact | Q27757 | Kinase-Glo luciferase, ATP luminescence, 8 min | Potency, µM (top dose mostly 38.3 µM), for inactives: top-dose activity change, negative = inhibition, actives largely listed as inhibitors | actives 0.28% (n = 200,000); further: on the % scale 0 is the no-effect control and ±100 the full control effect; nearly all actives have a fitted effect of over 60% in size
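Compound is pinned into ATP-containing buffer (10 uM ATP, imidazole pH 7.2, 7 mM MgCl2). Kinase-Glo luciferase reagent is then added. Light output is recorded following an 8-min room-temperature incubation.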
Rab9 prom act: activators of Rab9 promoter; actives 2.8% (n = 320,000); Potency, µM (highest dose often 9.22 µM), inactives show at the top dose activation, negative = inhibition, usual class: activators; Huh7 Rab9 promoter-luciferase reporter, luminescence, 24 h; further: % of control where 0% means no effect; nearly all actives have a fitted effect of over 60% in size
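Promoter activation is measured as luciferase luminescence in Huh7 cells stably transfected with a Rab9 promoter–luciferase construct, following 24 h compound exposure at 37 °C and 10 min reagent incubation at ambient temperature.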
ELG1 genotox: induces genotoxicity in HEK293T cells with luciferase-tagged ELG1 | actives 1.3% (n = 330,000) | HEK293T ELG1-luciferase reporter, luminescence, 16 h | AID 504466 | Potency, µM (doses to about 46 µM), for the others: at the top dose activity change, positive = activation, usual class: activators; further: % of control where 0% means no effect; nearly all actives have a fitted effect of over 60% in size
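Genotoxic stress is detected as increased luminescence from luciferase-tagged ELG1 in HEK293T cells, measured with ONE-Glo after a 16 hr treatment at 37 °C.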
Starred values were filed as active, the others as inactive; ? = inconclusive; . = not tested or not shown; ! = repeats disagree; [ ] = dose if it differs, or a comment. In the library only some 7.5% were active in any assay of this set; here they are far more common. The call rests on the fitted dose curve; in most records, active means well fitted curve in the direction sought with a large enough effect; inconclusive means small, poorly fitted or top-dose-only effect, or another doubt; inactive means no such curve, though single readings can be large; an effect the other way counts as inactive or inconclusive. Potency means the concentration at half of the fitted maximal effect.

SMILES	NPC1 promoter act	SMN2 splice enh	FLuc modulator	KinaseGlo FLuc	Rab9 prom act	ELG1 genotox
CCOc1ccc(C2/C(=C(\O)c3ccc4c(c3)OCCO4)C(=O)C(=O)N2CCN2CCOCC2)cc1OC (centres undefined)	-4%	.	-3%	.	-2%	9%
CCC1(c2ccc(F)cc2)NC(=O)N(CC(=O)Nc2cccnc2Cl)C1=O (centres undefined)	-1%	.	0%	.	-1%	-3%
Cc1ccn2c(C(=O)c3ccc(Cl)cc3)cnc2c1	3.5µM*	22%	2.1µM*	-10%	1.4µM*	1.2µM*
COc1cc(OC)cc(C(=O)Nc2ccc(CN3CCCCC3)cc2)c1	-1%	5%	-11%	1%	-1%	5%
CC1Cc2cc(/C=C3/SC(=S)N(C)C3=O)ccc2O1 (centres undefined)	?	.	1.1µM*	.	?	?
C/C(=N/NC(=O)c1ccco1)c1cccc(NC(=O)c2ccc(C)s2)c1	23%	?	4.8µM*	-6%	27%	13%
O=C(Nc1ccc(OCC(=O)N2CCOCC2)cc1)Nc1cccc(Cl)c1	9%	.	12µM*	1%	4%	-2%
O=C(CSc1cn(CCNC(=O)c2ccccc2F)c2ccccc12)Nc1ccc(F)cc1	.	-9%	-18%	.	.	.
Cc1cc(OC(=O)c2ccccc2Br)cc(=O)n1C	3%	-1%	21µM*	-7%	-2%	-5%
COc1ccc(C(=O)c2sc(Nc3ccccc3)nc2N)cc1	8%	.	-18%	.	19%	2%
Cc1cc(C)cc(NC(=O)Nc2ccc3c(c2)N(C)C(=O)CS3)c1	-2%	-11%	?	-2%	-2%	-16%
Cc1ccsc1C(=O)Nc1ccccc1N1CCOCC1	6%	6%	19µM*	-6%	-6%	-2%
O=C(O)c1cccc(-n2cccc2/C=C2/NC(=O)N(c3cccc(Cl)c3)C2=O)c1	3%	.	-7%	.	-5%	0%
CCn1cc(C=C2C(=O)c3ccccc3C2=O)c2ccccc21	1%	10%	6µM*	-4%	-2%	?
OC(COc1ccccc1)CN1CCOCC1 (centres undefined)	-6%	14%	12%	3%	7%	1%
Cc1ccccc1-c1nnc(SCC(=O)N2CCCc3ccccc32)o1	.	-11%	?	.	.	.
CSc1cccc(NC(=O)Nc2ccccc2C(N)=O)c1	-5%	.	11µM*	.	3%	2%
COC(=O)c1ccc(NC(=O)CNc2ccccc2)cc1	27%	.	24µM*	1%	?	?
CC(=O)N1CCN(C(=O)c2ccc3oc(CCCc4ccccc4)nc3c2)CC1	-5%	.	3%	.	5%	0%[9.26 µM]
O=C(Nc1cccc(-c2nc3ncccc3o2)c1)c1ccccc1	0%	-31%	?	1%	2%	-5%
CC(=O)Nc1sc(N/N=C/c2ccc(C)cc2)nc1-c1ccc(C)cc1	7%	.	8.5µM*	.	4%	10%
CC1=NN(c2ccc(C)cc2)C(=O)/C1=C/c1ccc(-c2cc([N+](=O)[O-])ccc2O)o1	0%	.	12µM*	.	-4%	-7%
Cc1cccc(NC(=O)CSc2c(C)cnc3c2c(=O)n(C)c(=O)n3C)c1C	.	.	3%	.	.	.
COc1ccc2nc(NC(=O)Nc3ccccc3)sc2c1	?	0.89µM*	0.48µM*	-2%	0.71µM*	?
Cc1nc(-c2ccc(S(=O)(=O)Nc3ccc(Br)cc3F)cc2)co1	-4%	.	-1%	.	0%	0%
CCCCc1nc2c(c3c1C[C@H](C)OC3)CN(C(=O)NCCCC(=O)OCC)CC2	.	3%[9.22 µM]	.	2%[7.66 µM]	.	.
Cc1cc(C(=O)COC(=O)CCC(=O)c2ccc3c(c2)OCCO3)c(C)n1Cc1ccco1	9%	8%	8.5µM*	-2%	12%	?
COc1ccc(-c2nn(-c3ccccc3)cc2C(=O)NCCCn2ccnc2)cc1	-3%	-6%	-14%	2%	2%	-3%
CC(NC(=O)COC(=O)C1CCCCC1)c1ccccc1 (centres undefined)	.	.	.	.	.	5%
